Source: PubChem BioAssay (NCATS)
Results filed as inconclusive are left out. Values without a mark were called inactive. The source made the active and inactive calls. The call rests on the fitted dose curve; in most records, active means well fitted cell-killing curve with a large enough effect; inconclusive means small, poorly fitted or top-dose-only effect, or effect the other way; inactive means no such curve, though single readings can be large or run the other way.

experiment: Viability qHTS for spleen associated tyrosine kinase inhibitor (SYKi) drug resistant MV4-11 cells (AID 1963824); conditions: SYKi-resistant MV4-11 viability, CellTiter-Glo, 72 h; series mostly up to 45 µM; viability, % of control: at the top concentration; further: nearly all actives have a fitted effect of over 35% in size
How it was run: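 SYK inhibitor-resistant MV4-11 AML cells, 500 per well, added to predispensed compounds and incubated 72 hr at 37 C, 5% CO2. Viability measured by CellTiter-Glo luminescence after 10 min at room temperature.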
Potency means the concentration at half of the fitted maximal effect.

Structure (SMILES) | viability, % of control | Potency
C/C=C(\C)C(=O)OC[C@H]1O[C@H](O[C@H]2O[C@H](CO)[C@@H](OC(=O)/C(C)=C/C)[C@H](O)[C@H]2O[C@@H]2O[C@H](CO)[C@@H](O)[C@H](O)[C@H]2O)[C@H](O[C@@H]2O[C@H](CO)[C@@H](O)[C@H](O)[C@H]2O)[C@@H](O)[C@@H]1O | 92.1% [at 9.25 µM] | 
CCc1nn(CCO)c(CC)c1Oc1cc(C#N)cc(C#N)c1 | 62.7% | 
CC(=O)N[C@@H](CC(=O)O)C(=O)N[C@@H](CCC(=O)O)C(=O)N[C@H](C(=O)N[C@@H](CC(=O)O)C(=O)Nc1ccc2c(C)cc(=O)oc2c1)C(C)C |  | 6.51 µM (active)
CC1=C2CC(C)(C)CC2C(O)C2=C(C1)C(=O)OC2O (centres undefined) | 62.7% | 
O=c1[nH]ccc2c(S(=O)(=O)N3CCCNCC3)cccc12 | 81% | 
COc1cc(OCc2cccc(-c3ccccc3)c2C)cc(OC)c1CN1CCCC[C@H]1C(=O)O |  | 8.33 µM (active)
CC(C)n1cnc2c(NCc3cccc(C(F)(F)F)c3)ncnc21 |  | 20.6 µM (active)
CC(=O)c1ccc2c(c1)N(CCCN(C)C)c1ccccc1S2 |  | 11.9 µM (active)
CCC(=O)O[C@]1(C(=O)CCl)[C@@H](C)C[C@H]2[C@@H]3C[C@H](F)C4=CC(=O)C=C[C@]4(C)[C@@]3(F)[C@@H](O)C[C@@]21C |  | 18.4 µM (active)
O=C1c2ccccc2-c2c(NCCc3ccccc3)c(=O)[nH]c3cccc1c23 |  | 23.1 µM (active)
C[C@H](O)[C@H](O)/C=C/c1cccc(O)c1CO |  | 0.0092 µM (active)
C/C1=C\[C@H]2OC(=O)[C@@H](C)[C@@H]2CC/C(C(=O)O)=C/CC1 | 57.4% | 
OC[C@H]1O[C@@H](OC/C=C/c2ccc(O)cc2)[C@H](O)[C@@H](O)[C@@H]1O | 91.2% | 
C=C1C(OC2OC(CO)C(O)C(O)C2O)CC2C(C)(C)C(O)CCC2(C)C1CC/C(C)=C\COC(=O)CC(=O)O (centres undefined) |  | 5.44 µM (active)
COc1cn(-c2ccc(-n3cccn3)cc2F)nc(-c2ccnn2-c2ccccc2)c1=O | 83.2% | 
C/C=C(\C)C(=O)OC1C2(O)CC3=C4CC(=O)OC(c5ccoc5)C4(C)CCC3C(C)(C2=O)C(C(OC(C)=O)C(=O)OC)C1(C)C (centres undefined) |  | 4.85 µM (active)
C=C(C)C1Cc2cc(C(=O)OC3OC(CO)C(O)C(O)C3O)ccc2O1 (centres undefined) | 77.5% | 
COc1c(C(C)C)c(O)c(O)c2c1C(OC)[C@H]1OC(=O)[C@@]23CCCC(C)(C)[C@H]13 (some centres undefined) |  | 14.3 µM (active)
COc1cc2ncnc(Nc3ccc(Oc4ccccc4)cc3)c2cc1OC |  | 0.291 µM (active)
CC1(C)CC23[C@@H]4CC(=O)[C@@H]2COC(=O)[C@@H]3CC[C@H]41 |  | 1.64 µM (active)
O=C(NO)c1ccc(CC(=O)N(CCO)c2ccccc2)cc1 |  | 16.4 µM (active)
C=C(C)C1CCC(C)C12CC(O)C1(C)OC1C2OC(=O)C(N)CCC(=O)O (centres undefined) | 83% | 
CCC(C)/C=C(C)/C=C/C1=CC2=C(Cl)C(=O)C(C)(O)C(=O)C2(O)C(OC)O1 (centres undefined) |  | 10 µM (active)
CC(C)C[C@H](CC(=O)NO)C(=O)N[C@H](C(=O)N[C@@H](C)C(=O)NCCN)C(C)(C)C | 90.6% [at 9.25 µM] | 
COc1ccc(-c2cnc3ccc(NCc4ccc(S(N)(=O)=O)cc4)nn23)cc1OC |  | 1.64 µM (active)
C[C@@H]1O[C@@H](O[C@H]2[C@H](O)[C@@H](O[C@@H]3O[C@H](CO)[C@@H](O)[C@H](O[C@@H]4O[C@H](CO)[C@@H](O)[C@H](O)[C@H]4O)[C@H]3O)[C@H](O[C@H]3CC[C@@]4(C)C(=CC[C@@H]5C4CC[C@@]4(C)C5C[C@@H]5OC6(CC[C@@](C)(CO[C@@H]7O[C@H](CO)[C@@H](O)[C@H](O)[C@H]7O)O6)[C@@H](C)[C@@H]54)C3)O[C@@H]2CO)[C@H](O)[C@H](O)[C@H]1O (some centres undefined) | 94.3% [at 9.25 µM] | 
COc1ccc(N2CCN(C(=O)c3cc4c(s3)-c3ccccc3S(=O)(=O)C4)CC2)cc1 | 72.4% | 
NCCOCCOCCNC(=O)Cc1ccc(Nc2nc(NCc3ccc(F)cc3)nc(NCC3CCCCC3)n2)cc1 |  | 4.61 µM (active)
CCN(Cc1cc(Nc2nc(C)cn3c(-c4cn[nH]c4)cnc23)sn1)C(C)(C)CO |  | 0.0082 µM (active)
